The values that follow come from a collection of fitness landscapes (doi:10.1016/j.celrep.2020.107928).

B1: Caulobacter ParB omega fusion; a variant is named by its letters at X, in order, B8GW30 (parent)
chain: MESVVVGEPGMSEGRRGLGRGLSALLGEVDAAPAQAPGEQLGGSREAPIEILQRNPDQPRRTFREEDLEDLSNSIREKGVLQPILVRPSPDTAGEYQIVAGERAWRAAQRAGLKTVPIMVRELDDLAVLEIGIIENVQRADLNVLEEALSYKVLMEKFERTQENIAQTIGKSXSHVANXMRLLXLPDEVQSYLVSGELTAXHARAIAAAADPVALAKQIIEGGLSVRETEALARKAPNLSAGKSKGGRPPRVKDTDTQALESDLSSVLGLDVSIDHRGSTGTLTITYATLEQLDDLCNRLTRGI

Over roughly 81,000 sequences, “one-hybrid fitness for binding parS DNA” has its median near -0.17; the highest 2% begin near 0.51. The full list was thinned out, with the highest values kept by preference.

Variants of B1 are the subject of the test. Kind of test: one-hybrid fitness for binding parS DNA (scaled: cognate 1, non-cognate 0); higher = stronger binding. The following applies: with parS DNA site. The essentials: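 On M9-minus-histidine containing 0.1 mM IPTG and 5 mM 3-AT, E. coli USO cells with a HIS3 reporter, site 19 bp from the promoter, grew 48 hours at 37°C to select Caulobacter ParB libraries randomised at four specificity codons. Plasmids from before and after were Illumina-sequenced, with three replicate libraries pooled and variants under 10 reads left out. Fitness is the log change in variant-to-wild-type read ratio, rescaled against cognate and non-cognate.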
On to TLSH, for which the “one-hybrid fitness for binding parS DNA” value was no more than 0.2. For DKSV, the “one-hybrid fitness for binding parS DNA” value is no more than 0.2. Then GGQR, with no more than 0.2; and GCKT, with no more than 0.2. Then HKHC, with no more than 0.2. Under EMRS stands no more than 0.2; under QDPW, no more than 0.2; under RVEA, 0.483. RVMA: the “one-hybrid fitness for binding parS DNA” value came out at 0.545. Take NVNA: the “one-hybrid fitness for binding parS DNA” value is no more than 0.2. Then RVNA, with 0.602; and NVYA, with no more than 0.2; and RVYA, with 0.64. Then PVNA, with no more than 0.2; and RVQA, with 0.597; and NVQA, with no more than 0.2. Then EVQA, with no more than 0.2. In the case of DVMA, the “one-hybrid fitness for binding parS DNA” value was no more than 0.2.

For FHNR, the “one-hybrid fitness for binding parS DNA” value was no more than 0.2.

On to KHET, for which the “one-hybrid fitness for binding parS DNA” value was no more than 0.2.

Regarding LGQH, the “one-hybrid fitness for binding parS DNA” value was no more than 0.2. Under KKTT stands no more than 0.2. On to TGPM, for which the “one-hybrid fitness for binding parS DNA” value is no more than 0.2. Then PPMA, with no more than 0.2; and WVPV, with no more than 0.2; and GEND, with no more than 0.2.

As to TSEH, the “one-hybrid fitness for binding parS DNA” value was no more than 0.2. Under DVRA stands no more than 0.2; under NVLA, no more than 0.2; under NVRA, no more than 0.2. Then CVLA, with no more than 0.2; and NVDA, with no more than 0.2; and RVDA, with 0.556. Consider RVGA, for which the “one-hybrid fitness for binding parS DNA” value came to 0.565. Under RVLA stands 0.565; under RVRA, 0.689. Regarding PVGA, the “one-hybrid fitness for binding parS DNA” value was no more than 0.2. For DVGA, the “one-hybrid fitness for binding parS DNA” value is no more than 0.2. Then EWRT, with no more than 0.2. Then LSNV, with no more than 0.2; and LQAW, with no more than 0.2; and ESFC, with no more than 0.2.

As for WPSS, the “one-hybrid fitness for binding parS DNA” value was no more than 0.2. Then KRVW, with no more than 0.2; and IRFN, with no more than 0.2.

For the variant FLDR, the “one-hybrid fitness for binding parS DNA” value was no more than 0.2. Then MLTT, with no more than 0.2. Then YVRR, with no more than 0.2. Under RCPV stands no more than 0.2. In the case of RVCA, the “one-hybrid fitness for binding parS DNA” value came to 0.608. Under NVCA stands no more than 0.2; under KMLT, no more than 0.2.

For WVPC, the “one-hybrid fitness for binding parS DNA” value was no more than 0.2. Under CYWL stands no more than 0.2; under QPKK, no more than 0.2; under VRCA, no more than 0.2. Turning to RHKQ, the “one-hybrid fitness for binding parS DNA” value was no more than 0.2. For RHKC, the “one-hybrid fitness for binding parS DNA” value was 0.858. Then RHVC, with 0.773; and RHVR, with no more than 0.2; and RHVQ, with no more than 0.2.

As to RHKM, the “one-hybrid fitness for binding parS DNA” value is 0.358.

As for SHAT, the “one-hybrid fitness for binding parS DNA” value was no more than 0.2. Under DRYP stands no more than 0.2. In the case of IQCS, the “one-hybrid fitness for binding parS DNA” value is no more than 0.2. Then TYDM, with no more than 0.2; and RGVT, with 0.33. Under RGVN stands no more than 0.2; under RGKN, 0.369; under RGKY, 0.436.

For the variant RGKD, the “one-hybrid fitness for binding parS DNA” value is no more than 0.2. Then RGVS, with 0.516; and RGKT, with 0.712; and RGKS, with 0.927. For RGVP, the “one-hybrid fitness for binding parS DNA” value is no more than 0.2. Under LSNY stands no more than 0.2; under WVRY, no more than 0.2; under MIPI, no more than 0.2. Under GELY stands no more than 0.2; under GYSK, no more than 0.2. Take QACE: the “one-hybrid fitness for binding parS DNA” value is no more than 0.2. Then NCKN, with no more than 0.2.

VNAS: the “one-hybrid fitness for binding parS DNA” value was no more than 0.2. Turning to NRKA, the “one-hybrid fitness for binding parS DNA” value was no more than 0.2. In the case of DRKA, the “one-hybrid fitness for binding parS DNA” value was no more than 0.2. As for NRVA, the “one-hybrid fitness for binding parS DNA” value is no more than 0.2. Then RRKA, with 0.532. RRVA: the “one-hybrid fitness for binding parS DNA” value was found to be 0.78.
